# Results published in PubChem BioAssay (Tox21).
# Several values for one entry are separate records, joined by “and”; a condition that tells them apart may be missing. Equal entries are not always repeated. Results filed as inconclusive are left out. Where a call stands in place of a potency, no number is given. Some compounds were tested as several samples or in several runs, with calls that do not always agree. Activity calls are given as the source filed them. Unless noted, calls come from the whole dose curve; as a rule, active = well fitted curve in the direction sought with a large enough effect in the repeat runs; inconclusive = weak or mixed curves; inactive = no such curve, though single readings can be large; an effect the other way counts as inactive or inconclusive.
# How the values were obtained:
# [1] = molecular target: Thyrotropin receptor (Homo sapiens) (UniProt P16473); assay: qHTS assay to identify small molecule agonists of the thyroid stimulating hormone receptor (TSHR) signaling pathway (AID 1224843; calls by dose curve; note: nearly all actives have a fitted effect of over 45% in size)
# In short: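 TSHR-expressing HEK293 cells (800 per well) were exposed to compounds for 30 min at room temperature. cAMP was then detected by HTRF competition with cAMP-d2 and anti-cAMP cryptate, read after 1 h at room temperature. Fifteen concentrations, triplicate.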
# [2] = qHTS assay to identify small molecule agonists of the hypoxia (HIF-1) signaling pathway - cell viability counter screen (AID 1224844; calls by dose curve; note: nearly all actives have a fitted effect of over 50% in size; note: potency is the fitted concentration of half-maximal effect)
# In short: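 ME-180 HRE-bla cells, 2,000/well, 0.5% dialyzed FBS; 5 hr settle, 17 hr compound at 37C/5% CO2; CCF4-AM reporter read first, then CellTiter-Glo luminescence after 30 min RT.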
# [3] = qHTS assay to identify small molecule agonists of the hypoxia (HIF-1) signaling pathway (AID 1224846; active = well fitted activation curve with a large enough effect in the signal ratio in the repeat runs, not every such curve was filed as active; the % refers to the signal ratio)
# In short: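 Cell line: CellSensor HRE-bla ME-180; 2,000 cells/well; 0.5% dialyzed FBS; 5 h preincubation; DMSO compound pin transfer; 17 h, 37C, 5% CO2; CCF4-AM added; bla FRET signal scored for activation.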
# [4] = qHTS assay to identify small molecule agonists of H2AX - cell viability counter screen (AID 1224847; calls by dose curve; note: nearly all actives have a fitted effect of over 30% in size; note: potency is the fitted concentration of half-maximal effect)
# In short: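 Viability of CHO-K1 (wild type) cells after 3 hr compound exposure was measured by CellTiter-Glo luminescence.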
# [5] = qHTS RealTime-Glo MT Cell Viability Assay in HepG2 cells - 24 hour (AID 1224867); note: nearly all actives have a fitted effect of over 50% in size
# In short: (§1)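 HepG2 suspension premixed with RealTime-Glo reagents is plated at 600 cells per well and left 5 h at 37 C/5% CO2. Compounds in DMSO then go in, and bioluminescence reflecting viable cell number is recorded over 40 h.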
# [6] = qHTS RealTime-Glo MT Cell Viability Assay in HEK293 cells - 32 hour (AID 1224868); note: nearly all actives have a fitted effect of over 50% in size; note: potency is the fitted concentration of half-maximal effect
# In short: (§2)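 Reads taken at 0, 8, 16, 24, 32 and 40 h from the same wells. HEK293 cells (600/well) carried RealTime-Glo reagents from seeding, with compound added after a 5 h settle at 37 C.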
# [7] = A CellTox Green Cytotoxicity Assay to monitor cytotoxicity in HEK293 cells - 0 hour (AID 1224869); note: nearly all actives have a fitted effect of over 50% in size
# In short: (§3)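 Nonlytic real-time cytotoxicity: HEK293 + CellTox Green reagent plated, 5 h preincubation, pintool compound addition (23 nL in DMSO), 37 C for 40 h, fluorescence measured at successive time points.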
# [8] = qHTS RealTime-Glo MT Cell Viability Assay in HepG2 cells - 40 hour (AID 1224870); note: nearly all actives have a fitted effect of over 50% in size
# In short: (§4)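 HepG2 cells mixed with RealTime-Glo MT reagents (NanoLuc plus cell-permeant prosubstrate) were seeded at 600 cells/well, incubated 5 h at 37 C/5% CO2, then pinned with compounds in DMSO; nonlytic luminescence tracked viability during 40 h treatment.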
# [9] = A CellTox Green Cytotoxicity Assay to monitor cytotoxicity in HEK293 cells - 40 hour (AID 1224871); note: nearly all actives have a fitted effect of over 45% in size; note: potency is the fitted concentration of half-maximal effect
# In short: as §3
# [10] = qHTS RealTime-Glo MT Cell Viability Assay in HEK293 cells - 16 hour (AID 1224872); note: nearly all actives have a fitted effect of over 50% in size; note: potency is the fitted concentration of half-maximal effect
# In short: as §2
# [11] = qHTS RealTime-Glo MT Cell Viability Assay in HepG2 cells - 8 hour (AID 1224873); note: nearly all actives have a fitted effect of over 55% in size
# In short: as §4
# [12] = qHTS RealTime-Glo MT Cell Viability Assay in HEK293 cells - 40 hour (AID 1224874); settings: RealTime-Glo luminescence; max response: stronger effect = lower value; note: nearly all actives have a fitted effect of over 50% in size; note: potency is the fitted concentration of half-maximal effect
# In short: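 Cells were seeded together with NanoLuc luciferase and a prosubstrate that viable cells reduce to a luciferase substrate. After a 5 h incubation at 37 C/5% CO2, compounds were added and luminescence was measured repeatedly during 40 h of treatment.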
# [13] = A CellTox Green Cytotoxicity Assay to monitor cytotoxicity in HEK293 cells - 24 hour (AID 1224875); note: nearly all actives have a fitted effect of over 45% in size; note: potency is the fitted concentration of half-maximal effect
# In short: as §3
# [14] = A CellTox Green Cytotoxicity Assay to monitor cytotoxicity in HepG2 cells - 16 hour (AID 1224876); note: nearly all actives have a fitted effect of over 45% in size
# In short: (§5)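 Read-out is fluorescence of a cyanine dye excluded from live cells that stains DNA of dead HepG2 cells, with signal proportional to cytotoxicity. Plates were read at 0, 8, 16, 24, 32 and 40 h after compound addition.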
# [15] = qHTS RealTime-Glo MT Cell Viability Assay in HepG2 cells - 32 hour (AID 1224877); note: nearly all actives have a fitted effect of over 55% in size
# In short: as §1
# [16] = A CellTox Green Cytotoxicity Assay to monitor cytotoxicity in HepG2 cells - 24 hour (AID 1224878); note: nearly all actives have a fitted effect of over 45% in size; note: potency is the fitted concentration of half-maximal effect
# In short: as §5
# [17] = A CellTox Green Cytotoxicity Assay to monitor cytotoxicity in HepG2 cells - 40 hour (AID 1224879); note: nearly all actives have a fitted effect of over 40% in size; note: potency is the fitted concentration of half-maximal effect
# In short: as §5
# [18] = qHTS assay to identify small molecule antagonists of the estrogen related receptor (ERR) signaling pathway from Tox21 library (AID 1224848); note: nearly all actives have a fitted effect of over 50% in size; note: potency is the fitted concentration of half-maximal effect
# In short: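 Cells: ERR line, 2,000/well; 6 h preincubation 37 C/5% CO2. Cpd in DMSO via pin tool; 18 h, 37 C. ONE-Glo, 30 min RT, luminescence.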
# [19] = qHTS assay to identify small molecule agonists of the estrogen related receptor (ERR) signaling pathway from Tox21 library (AID 1224849; calls by dose curve; note: nearly all actives have a fitted effect of over 15% in size); settings: ERR reporter cell line, ONE-Glo luciferase, 18 h
# In short: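 ERR cells, 6 h pre-incubation 37 C/5% CO2; cpd in DMSO pinned; 18 h 37 C; ONE-Glo added, 30 min RT; luminescence read. Agonist mode, qHTS.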
# [20] = qHTS assay to identify small molecule agonists of H2AX (AID 1224845; active = well fitted activation curve with a large enough effect in the signal ratio in the repeat runs, not every such curve was filed as active; the % refers to the signal ratio)
# In short: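 Wild-type CHO-K1 cells plated overnight, then exposed 3 hr at 37C to compounds at 15 concentrations (0.76% DMSO). Lysed, then HTRF anti-pH2AX(S139)-cryptate/anti-H2AX-d2 detection after 24 hr at room temperature; emissions 665 and 620 nm.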
# Sequence of Thyrotropin receptor (Homo sapiens) (P16473 whole entry, looked up): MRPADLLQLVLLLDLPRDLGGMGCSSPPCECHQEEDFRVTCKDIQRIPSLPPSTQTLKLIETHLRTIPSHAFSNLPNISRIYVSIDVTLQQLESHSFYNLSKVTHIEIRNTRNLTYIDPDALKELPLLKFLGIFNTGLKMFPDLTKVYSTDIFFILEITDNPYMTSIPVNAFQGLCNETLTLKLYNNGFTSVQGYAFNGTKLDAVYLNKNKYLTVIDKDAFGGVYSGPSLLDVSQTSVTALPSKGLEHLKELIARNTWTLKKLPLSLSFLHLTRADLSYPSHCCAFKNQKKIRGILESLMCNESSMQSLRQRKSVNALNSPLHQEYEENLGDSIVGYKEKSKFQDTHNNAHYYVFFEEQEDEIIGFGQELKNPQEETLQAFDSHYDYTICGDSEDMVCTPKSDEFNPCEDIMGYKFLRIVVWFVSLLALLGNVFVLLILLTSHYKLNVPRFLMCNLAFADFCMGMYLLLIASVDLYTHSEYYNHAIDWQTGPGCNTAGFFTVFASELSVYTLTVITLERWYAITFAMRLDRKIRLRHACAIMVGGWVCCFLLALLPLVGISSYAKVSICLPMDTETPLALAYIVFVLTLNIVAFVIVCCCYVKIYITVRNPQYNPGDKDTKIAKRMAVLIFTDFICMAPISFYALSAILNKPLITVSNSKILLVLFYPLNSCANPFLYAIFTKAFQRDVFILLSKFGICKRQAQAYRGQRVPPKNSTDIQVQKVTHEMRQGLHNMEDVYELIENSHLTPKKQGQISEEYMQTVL
smiles,measurement,setting,value
Nc1ccc(-c2ccc(N)c(N)c2)cc1N,Potency,[1],inactive
same,Potency,[2],inactive
same,outcome,[3],inactive
same,Potency,[4],inactive
same,Potency,[5],inactive
same,Potency,[6],inactive
same,Potency,[7],inactive
same,Potency,[8],inactive
same,Potency,[9],inactive
same,Potency,[10],inactive
same,Potency,[11],inactive
same,max response,[12],10% (inactive)
same,Potency,[13],inactive
same,Potency,[14],inactive
same,Potency,[15],inactive
same,Potency,[16],inactive
same,Potency,[17],inactive
c1nc[nH]n1,Potency,[1],inactive
same,Potency,[2],inactive
same,outcome,[3],inactive
same,Potency,[4],inactive
same,Potency,[18],inactive
same,"activity change, positive = activation",[19]; at 92.4 µM (top of the series),1.27% (inactive) and 6.15% (inactive)
same,Potency,[5],inactive
same,Potency,[6],inactive
same,Potency,[7],inactive
same,Potency,[9],inactive
same,Potency,[10],inactive
same,Potency,[11],inactive
same,max response,[12],-1.48% (inactive) and 17.9% (inactive)
same,Potency,[13],inactive
same,Potency,[14],inactive
same,Potency,[15],inactive
same,Potency,[16],inactive
same,Potency,[17],inactive
CCCCC(CC)COC(=O)Cl (stereo unspecified),Potency,[1],inactive
same,Potency,[2],inactive
same,outcome,[3],inactive
same,Potency,[4],inactive
same,Potency,[18],inactive
same,"activity change, positive = activation",[19]; at 92.4 µM (top of the series),0.183% (inactive) and -0.549% (inactive)
same,Potency,[5],inactive
same,Potency,[6],inactive
same,Potency,[7],inactive
same,Potency,[8],inactive
same,Potency,[9],inactive
same,Potency,[10],inactive
same,Potency,[11],inactive
same,max response,[12],2.04% (inactive)
same,Potency,[13],inactive
same,Potency,[15],inactive
same,Potency,[16],inactive
same,Potency,[17],inactive
CCC(C)(c1ccc(O)cc1)c1ccc(O)cc1,Potency,[1],inactive
same,Potency,[2],inactive
same,outcome,[3],inactive
same,Potency,[4],inactive
same,Potency,[18],54.5 µM (active)
same,"activity change, positive = activation",[19]; at 92.4 µM (top of the series),-28.1% (inactive) and -37.5% (inactive)
same,Potency,[5],inactive
same,Potency,[7],inactive
same,Potency,[9],inactive
same,Potency,[11],inactive
same,Potency,[12],24.5 µM (active) and 43.6 µM (active)
same,Potency,[13],inactive
same,Potency,[14],inactive
same,Potency,[15],inactive
same,Potency,[16],inactive
same,Potency,[17],inactive
CCC(C)(C)c1ccc(O)cc1,Potency,[1],inactive
same,Potency,[2],inactive
same,outcome,[3],inactive
same,Potency,[4],80 µM (active)
same,Potency,[18],inactive
same,"activity change, positive = activation",[19]; at 42.5 µM (top of the series),-6.2% (inactive)
same,"activity change, positive = activation",[19]; at 92.4 µM (top of the series),-16.7% (inactive) and -1.98% (inactive)
same,Potency,[5],inactive
same,Potency,[6],inactive
same,Potency,[7],inactive
same,Potency,[9],49.5 µM (active) and 43.6 µM (active)
same,Potency,[10],inactive
same,Potency,[11],inactive
same,max response,[12],-5.76% (inactive) and -0.143% (inactive)
same,Potency,[13],49.5 µM (active) and 49 µM (active)
same,Potency,[15],inactive
same,Potency,[16],49.5 µM (active) and 43.6 µM (active) and 23.9 µM (active)
same,Potency,[17],44.1 µM (active) and 38.9 µM (active) and 21.3 µM (active)
Cc1cc(C)cc(C)c1,Potency,[1],inactive
same,Potency,[2],inactive
same,outcome,[3],inactive
same,Potency,[4],inactive
same,Potency,[5],inactive
same,Potency,[6],inactive
same,Potency,[7],inactive
same,Potency,[8],inactive
same,Potency,[9],inactive
same,Potency,[10],inactive
same,Potency,[11],inactive
same,max response,[12],1.65% (inactive) and -3.48% (inactive)
same,Potency,[13],inactive
same,Potency,[15],inactive
same,Potency,[16],inactive
same,Potency,[17],inactive
Nc1ccc(-c2ccccc2)cc1,Potency,[1],inactive
same,Potency,[2],28.3 µM (active) and inactive
same,outcome,[3],inactive
same,Potency,[4],inactive
same,Potency,[5],inactive
same,Potency,[6],7.98 µM (active) and inactive
same,Potency,[7],inactive
same,Potency,[9],inactive
same,Potency,[10],10 µM (active) and inactive
same,Potency,[11],inactive
same,Potency,[12],10 µM (active)
same,max response,[12],-19.4% (inactive)
same,Potency,[13],inactive
same,Potency,[15],inactive
same,Potency,[16],inactive
same,Potency,[17],inactive
Oc1ccc(-c2ccccc2)cc1,Potency,[1],inactive
same,Potency,[2],inactive
same,Potency,[20],inactive
same,outcome,[3],inactive
same,Potency,[18],inactive
same,"activity change, positive = activation",[19]; at 92.4 µM (top of the series),1.81% (inactive)
same,Potency,[5],inactive
same,Potency,[7],inactive
same,Potency,[8],inactive
same,Potency,[9],19.2 µM (active)
same,Potency,[11],inactive
same,Potency,[13],inactive
same,Potency,[15],inactive
same,Potency,[16],inactive and 49 µM (active)
same,Potency,[17],inactive and 49 µM (active)
CCCCCCCCCCCOC(=O)c1ccccc1C(=O)OCCCCCCCCCCC,Potency,[1],inactive
same,Potency,[2],inactive
same,outcome,[3],inactive
same,Potency,[4],inactive
same,Potency,[5],inactive
same,Potency,[6],inactive
same,Potency,[7],inactive
same,Potency,[8],inactive
same,Potency,[9],inactive
same,Potency,[10],inactive
same,Potency,[11],inactive
same,max response,[12],1.36% (inactive) and 2.6% (inactive)
same,Potency,[13],inactive
same,Potency,[15],inactive
same,Potency,[16],inactive
same,Potency,[17],inactive
Oc1cc(Cl)ccc1Cl,Potency,[1],inactive
same,Potency,[2],inactive
same,outcome,[3],inactive
same,Potency,[4],inactive
same,Potency,[5],inactive
same,Potency,[6],inactive
same,Potency,[7],inactive
same,Potency,[9],inactive
same,Potency,[10],inactive
same,Potency,[11],inactive
same,max response,[12],-8.7% (inactive) and -0.256% (inactive)
same,Potency,[13],inactive
same,Potency,[14],inactive
same,Potency,[15],inactive
same,Potency,[16],inactive
same,Potency,[17],inactive
C#C[C@]1(O)CC[C@H]2[C@@H]3CCC4=CC(=O)CC[C@]4(C)[C@H]3CC[C@@]21C,Potency,[1],inactive
same,Potency,[2],inactive
same,Potency,[20],inactive
same,Potency,[4],inactive
same,Potency,[5],inactive
same,Potency,[6],inactive
same,Potency,[7],inactive
same,Potency,[8],inactive
same,Potency,[9],49 µM (active)
same,Potency,[10],inactive
same,Potency,[11],inactive
same,max response,[12],-4.36% (inactive) and -16.3% (inactive)
same,Potency,[15],inactive
same,Potency,[16],inactive
CCc1cccc(CC)c1N(COC)C(=O)CCl,Potency,[1],inactive
same,Potency,[2],47.4 µM (active)
same,outcome,[3],inactive
same,Potency,[4],inactive
same,Potency,[5],inactive
same,Potency,[6],inactive
same,Potency,[7],inactive
same,Potency,[9],inactive
same,Potency,[10],inactive
same,Potency,[11],inactive
same,max response,[12],-25.5% (inactive)
same,Potency,[13],inactive
same,Potency,[14],inactive
same,Potency,[15],inactive
same,Potency,[16],inactive
same,Potency,[17],inactive
